G9a inh = inhibitors of human histone lysine methyltransferase G9a; Q96KQ7; G9a H3K9 monomethylation, AlphaScreen, 2 h; Potency, µM (highest dose often 102 µM), for inactives: at the highest dose activity, negative = inhibition, usual class: inhibitors; 8.8% of 350,000 active; further: on the % scale 0 is the no-effect control and ±100 the full control effect; nearly all actives have a fitted effect of over 75% in size
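AlphaScreen detection with an anti-monomethyl H3K9 antibody quantified product after a 2 h room-temperature reaction containing 500 nM biotinylated H3K9 peptide, 20 µM SAM and 20 nM enzyme, which had been preincubated 15 min with compound.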
12-LOX inh = inhibitors of human 12S-lipoxygenase ALOX12. AID 1671190. Potency, µM (top dose mostly 108 µM), for inactives: at the top dose activity change, negative = inhibition, actives largely listed as inhibitors. 1.1% of 580,000 active. purified 12hLO, xylenol orange hydroperoxide absorbance; further: on the % scale 0 is the no-effect control and ±100 the full control effect
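Hydroperoxide product was detected by ferrous iron/xylenol orange as the 573 to 405 nm absorbance ratio. Arachidonic acid at 40 uM (final) was turned over for 30 min at room temperature by 150 nM human 12hLO, pH 7.0 Hepes buffer, after 15 min compound preincubation.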
PLK1 PBD inh = blocks phosphopeptide binding to human PLK1 polo-box domain; P53350; Plk1 PBD binding of FITC phosphopeptide, fluorescence polarization; Potency, µM, inactives show max response, negative = inhibition, hits mostly inhibitors; 2.8% of 360,000 active; AID 720504; further: series mostly up to about 57 µM; on the % scale 0 is the no-effect control and ±100 the full control effect; nearly all actives have a fitted effect of over 65% in size
JMJD2A Tudor inh = inhibitors of human JMJD2A Tudor domain. 4.4% of 390,000 active. Potency, µM (titrated, usually from 114 µM), for the others: top-dose activity change, negative = inhibition, actives largely listed as inhibitors. O75164. AlphaScreen JMJD2A-Tudor / H3K4me3 peptide binding. AID 504339; further: on the % scale 0 is the no-effect control and ±100 the full control effect; nearly all actives have a fitted effect of over 50% in size
Target sequence (O75164 whole entry, looked up, the tested form may be a part): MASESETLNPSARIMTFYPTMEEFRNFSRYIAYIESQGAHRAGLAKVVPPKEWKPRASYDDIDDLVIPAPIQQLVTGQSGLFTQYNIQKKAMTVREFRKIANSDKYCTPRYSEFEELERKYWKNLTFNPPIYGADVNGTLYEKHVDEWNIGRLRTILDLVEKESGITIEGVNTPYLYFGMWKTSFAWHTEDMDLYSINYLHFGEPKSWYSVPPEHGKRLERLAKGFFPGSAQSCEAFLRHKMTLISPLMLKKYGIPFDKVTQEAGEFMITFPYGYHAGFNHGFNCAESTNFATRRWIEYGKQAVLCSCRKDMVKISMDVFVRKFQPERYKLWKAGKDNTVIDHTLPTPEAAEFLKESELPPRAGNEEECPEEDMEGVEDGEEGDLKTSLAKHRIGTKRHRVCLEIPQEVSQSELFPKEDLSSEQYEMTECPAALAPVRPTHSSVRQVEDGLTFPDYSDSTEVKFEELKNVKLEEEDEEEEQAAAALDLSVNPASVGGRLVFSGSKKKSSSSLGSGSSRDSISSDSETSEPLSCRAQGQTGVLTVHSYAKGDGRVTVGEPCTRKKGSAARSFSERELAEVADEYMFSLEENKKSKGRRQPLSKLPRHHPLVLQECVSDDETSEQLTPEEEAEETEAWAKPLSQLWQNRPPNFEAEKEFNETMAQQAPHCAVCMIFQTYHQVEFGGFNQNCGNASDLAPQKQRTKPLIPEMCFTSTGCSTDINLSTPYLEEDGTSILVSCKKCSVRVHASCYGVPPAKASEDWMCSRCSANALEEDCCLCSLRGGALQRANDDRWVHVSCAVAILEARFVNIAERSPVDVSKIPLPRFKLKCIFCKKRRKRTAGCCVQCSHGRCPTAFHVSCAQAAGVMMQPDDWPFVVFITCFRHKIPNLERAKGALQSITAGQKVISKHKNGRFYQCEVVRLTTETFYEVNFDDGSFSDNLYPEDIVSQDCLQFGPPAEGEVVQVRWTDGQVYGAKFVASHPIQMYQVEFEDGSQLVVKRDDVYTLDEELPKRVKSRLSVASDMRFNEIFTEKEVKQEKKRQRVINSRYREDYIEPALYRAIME
BAZ2B block = inhibitors of human BAZ2B bromodomain; AlphaScreen BAZ2B-H3K14Ac peptide displacement; Potency, µM (series often up to 114 µM), inactives show top-dose activity change, negative = inhibition, usual class: inhibitors; 4.4% of 360,000 active; further: on the % scale 0 is the no-effect control and ±100 the full control effect; nearly all actives have a fitted effect of over 60% in size
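Multi-concentration screen (max 110 uM) measuring displacement of acetylated histone H3 peptide from BAZ2B by AlphaScreen, using 50 nM protein, 50 nM peptide and 10 ug/mL streptavidin donor plus Ni-chelate acceptor beads.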
HP1b chromo inh = blocks HP1-beta chromodomain binding to methylated histone tails. AlphaScreen HP1-beta / biotin-H3K9me3 peptide binding. Potency, µM (titrated, usually from 114 µM), without a hit: at the highest dose activity change, negative = inhibition, usual class: inhibitors. 0.56% of 390,000 active; further: nearly all actives have a fitted effect of over 70% in size
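Compound inhibition of the preformed complex between 50 nM HP1-beta and 50 nM biotinylated H3K9me3 peptide was read by AlphaScreen. Buffer was PBS pH 7.4 with 0.01% Tween-20. Incubations ran 30 min at room temperature, with 10 ug/mL donor/acceptor beads.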
Active calls of the source: *; i = inactive; ? = inconclusive; nt = no result given; [ ] = another dose, or the depositor's remark. This is a sample that favours compounds with a hit; in the whole collection about 9% have one here. The call rests on the fitted dose curve; in most records, active means well fitted curve in the direction sought with a large enough effect; inconclusive means small, poorly fitted or top-dose-only effect, or another doubt; inactive means no such curve, though single readings can be large; an effect the other way counts as inactive or inconclusive. Potency means the concentration at half of the fitted maximal effect.

SMILES | G9a inh | 12-LOX inh | PLK1 PBD inh | JMJD2A Tudor inh | BAZ2B block | HP1b chromo inh
COc1ccc2c(c1)O[C@H](c1ccc3c(c1)OCO3)[C@@H](OC(=O)Nc1cc(OC)c(OC)c(OC)c1)C2=O | 50.1µM* | nt | nt | nt | ? | nt
Nc1ccc(N2CCOCC2)c(Cl)c1 | ? | 0.0%[57.4 µM] | 23.8µM* | -6.9%[11.4 µM] | -36.9% | -27.5%
CSCCC(NC(=O)c1ccccc1Cl)C(=O)Nc1cccc(S(=O)(=O)N2CCCC2)c1 (stereo not drawn) | 44.7µM* | -17.4% | 3.5% | -3.6% | -9.5% | 41.3%
CCOc1ccc(NC(=O)NCc2c(-n3cccc3)sc3c2CCCC3)cc1 | -49.8%[59 µM] | -26.3% | nt | ? | -26.3% | -12.3%
COC1=C/C(=C/c2c(N)n3nc(-c4ccc(C)cc4)sc3nc2=O)C=CC1=O | ? | ? | 21.2% | ? | 50.1µM* | 6.6%
Cc1nc2ccccn2c1-c1nnco1 | 5.6% | 17.1% | -12.2% | -4.9% | 14.2% | 9.7%
O=C(NCc1ccc2c(c1)OCO2)C(=O)NC1CCCCC1 | ? | ? | ? | 50.1µM* | -2.8% | ?
COc1cccc(CNS(=O)(=O)c2cc(-c3cnn4c(C)cc(C)nc34)ccc2OC)c1 | nt | -3.0% | nt | nt | nt | nt
Cc1cccc2c(=O)cc(CSc3ccccc3NC(=O)c3cccc(Cl)c3)[nH]c12 | -3.6%[59 µM] | -26.4% | nt | -10.1% | 0.1% | 23.2%[57 µM]
Cc1cc(NC(=O)COC(=O)CCn2c(C)csc2=O)c([N+](=O)[O-])cc1C | nt | -27.4% | -4.4% | nt | nt | nt
CCCN(C)c1nccnc1OC1CCN(C(=O)Cc2ccccc2OC)C1 (stereo not drawn) | nt | 26.0% | nt | nt | nt | nt
O=C(c1ccc(F)cc1)c1ccccc1C(=O)N1CCCC(C(F)(F)F)C1 (stereo not drawn) | nt | 3.7% | nt | nt | nt | nt
CC(=O)C[C@@H](O)CC(=O)[C@H]1OC(=O)[C@H](C)CCCCc2ccccc21 | nt | -1.8% | -16.1% | -5.8% | nt | 109.3%
Cn1ncnc1CCNC(=O)c1cn(CCC2CCCCN2)nn1 (stereo not drawn) | nt | 40.3% | nt | nt | nt | nt
CCN1CCN(CCCNC(=O)c2ccc(/C=C3/Sc4ccccc4N(Cc4ccccc4F)C3=O)cc2)CC1 | ? | -26.8% | -10.8% | 39.8µM* | ? | -3.3%
Cc1ccc(C)n1C1C(=O)N(C)c2ccc(Cl)cc21 (stereo not drawn) | nt | 44.7µM* | nt | nt | nt | nt
COc1cc([N+](=O)[O-])cc(/C=N/N(CCC#N)C(C)=O)c1O | 44.7µM* | -26.1% | -8.6% | -6.9% | ? | 11.0%
COc1ccc(CCn2c(=S)[nH]c3cc(C(=O)N4CCOCC4)ccc3c2=O)cc1OC | 8.91µM* | ? | -21.9% | -22.0% | -26.3% | 15.7%
Cc1ccsc1C(=O)NNC(=O)C1CC=CCC1C(=O)O (stereo not drawn) | 7.0%[59 µM] | -8.4% | -0.2% | -5.5% | 3.1% | 34.5%
O=C(CCCN1C(=O)/C(=C/c2ccccc2Cl)SC1=S)NNC(=O)c1ccccc1Cl | 10.0%[59 µM] | -2.1% | -0.7% | -3.5% | -6.4% | 23.3%
COc1ccc(CNc2ncc(-c3ccccc3)n2C)c2ccccc12 | nt | 10µM* | 8.7% | 17.8µM* | 50.1µM* | ?
CC(C)Oc1ccc(C(=O)NC(=S)Nc2ccc(CN3CCOCC3)cc2)cc1 | ? | ? | -4.0% | -11.4% | -18.7% | 5.9%
Cc1ccc(C)c(N=Cc2cc3c(cc2[N+](=O)[O-])OCO3)c1 | ? | ? | -22.4% | 50.1µM* | 20µM* | 44.7µM*
Cc1cc(C2=NNC(=NC3CC3)SC2)c(C)n1-c1ccccc1 | 28.2µM* | -4.8% | -23.6% | ? | ? | -13.6%
Cc1ccccc1C(=O)NC(=S)Nc1ccccc1C(=O)O | 20µM* | 44.7µM* | -23.7% | -10.5% | -19.4% | -19.8%
SMILES | G9a inh | 12-LOX inh | PLK1 PBD inh | JMJD2A Tudor inh | BAZ2B block | HP1b chromo inh
CCCCCCN1CCN(C2CN(CCc3ccccc3)S(=O)(=O)C2)CC1 (stereo not drawn) | nt | -52.2% | 2.0% | nt | nt | nt
COc1ccc(OCC(=O)NCc2ccc3c(c2)CCN3C(=O)c2ccccc2)cc1 | -4.7%[59 µM] | -3.7% | nt | -19.3% | ? | 3.1%
COCCN1CCc2c(C)nc3c(-c4ccc(OC)c(OC)c4)cnn3c21 | 79.4µM* | 0.0% | -6.6% | -7.1% | -5.1% | 33.7%
O=C(CCc1ccc(O)c(O)c1)N/N=C/c1cc2c(cc1[N+](=O)[O-])OCO2 | 3.55µM* | ? | ? | 39.8µM* | 44.7µM* | ?
CC1CCN(Cc2nnnn2CCCC(=O)NC(c2ccccn2)C(F)(F)F)CC1 (stereo not drawn) | -4.4% | ? | 0.5% | 1.4% | 0.9% | 42.4%
Fc1ccc2[nH]c3c(N4CCN(c5ccccc5)CC4)ncnc3c2c1 | ? | -0.6% | -2.0% | ? | 39.8µM* | -10.2%
CS(=O)(=O)CC(O)c1cc2n(n1)CCN(Cc1ccc(Cl)s1)C2 (stereo not drawn) | nt | -26.3% | nt | nt | nt | nt
CCN1C(=O)/C(=C2/C(=O)N3c4c(cc(OC(C)=O)cc42)C(C)=CC3(C)C)SC1=S | 2.82µM* | -8.3% | -2.5% | ? | 2µM* | ?
CC(=O)N1CCC(C(=O)NCc2ccccc2)(N(C(=O)c2ccc(C)cc2)c2ccccc2F)CC1 | nt | 17.7% | nt | nt | nt | nt
O=c1c(/C=N/Nc2ccccc2)c(Sc2nnnn2-c2ccccc2)nc2ccccn12 | -13.2%[12.7 µM] | -26.8% | 6.7% | -14.8% | 6.9% | 9.2%
COc1ccc(-c2c(C#Cc3ccsc3)c3cc(Br)ccc3n2C)cc1 | 7.7%[0.501 µM] | -2.0% | 1.3% | 21.8% | -1.7% | 67.3%
CCOC(=O)C1=C(C)N=c2s/c(=C\c3ccc(OCC(=O)O)cc3)c(=O)n2C1c1ccc(OC(C)C)cc1 (stereo not drawn) | ? | ? | 23.8µM* | ? | ? | 3.6%
O=C(Nc1ccc(-c2cn3c(n2)SCC3)cc1)c1ccc2c(c1)OCO2 | 3.7% | 2.3% | -14.3% | -2.5% | -12.9% | 20.8%
N=C1C(c2ccccc2)=C(O)CN1CCCO | -8.9%[59 µM] | -8.0% | 23.8µM* | -21.3% | -4.3% | 10.0%
CCn1c2ccccc2c2cc(NC(=O)COC(=O)Cc3cn4ccsc4n3)ccc21 | -0.9% | -11.5% | -10.5% | 35.5µM* | 5.3% | 1.4%
O=C(CSc1cccc[n+]1[O-])c1cc(Cl)ccc1Cl | ? | 0.1% | -7.2% | -3.8% | nt | 33.5%
O=C(N/N=C/C=C/c1ccco1)c1cccc([N+](=O)[O-])c1 | ? | -25.4% | -4.6% | -17.0% | -7.8% | 35.9%
CSC(=S)N/N=C/c1ccccc1 | -1.2% | -28.3% | -19.9% | ? | 12.6µM* | -4.3%
CCC(C)N1C(=O)N(C)C2NC(=O)NC21 (stereo not drawn) | nt | -10.7% | 26.7µM* | -12.7% | -3.4% | 5.9%

Source: PubChem
